Most compounds without a hit are left out; they make up all but 8.2% or so of the library.
SW480 rereplic = induces DNA re-replication in SW480 colon adenocarcinoma cells; 1.8% of 340,000 active; Potency, µM (highest dose often 46.1 µM), inactives show top-dose re-replication activation, usual class: activators; SW480 DNA re-replication, Hoechst DNA content imaging, 48 h; also: % of control where 0% means no effect; nearly all actives have a fitted effect of over 55% in size
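Quantitative HTS format with DMSO vehicle controls; 48 hr drug incubation at 37 C, then 40 min Hoechst staining and scanning imager measurement at 405 nm excitation.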
KB-V1 MDR tox = kills drug-selected multidrug resistant KB-V1 cells | KB-V1 MDR cells viability, CellTiter-Glo, 72 h | Potency, µM (titrated, usually from 46.1 µM), hits mostly cytotoxic | 3.4% of 400,000 active | AID 1347076; also: % is scaled to controls: 0 for no effect and ±100 for the full control effect; nearly all actives have a fitted effect of over 60% in size
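Readout: CellTiter-Glo luminescence, 10 min after addition. Cells: KB-V1 MDR subline, 72 h at 37 degrees C with compound. Analysis: corrected, normalized data fitted to concentration-effect curves.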
KB-3-1 tox = KB-3-1 parental cell cytotoxicity | Potency, µM (doses to about 46.1 µM), actives largely listed as cytotoxic | KB-3-1 viability, CellTiter-Glo ATP luminescence, 72 h | AID 1347075 | 1.4% of 400,000 active; also: % is scaled to controls: 0 for no effect and ±100 for the full control effect; nearly all actives have a fitted effect of over 60% in size
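Cells are dispensed, compounds pinned in, plates held at 37 °C for 72 h, then CellTiter-Glo is added and luminescence read after 10 minutes. Cell line: parental KB-3-1 in phenol-red-free DMEM, 10% FBS.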
ELG1 repair inh = blocks ELG1-dependent DNA repair in HEK293T cells | HEK293T ELG1-luciferase reporter, luminescence, 16 h; DNA damage induced by 5-fluorouridine | Potency, µM (series often up to 46.1 µM), for the others: at the highest dose activity change, negative = inhibition, most hits filed as inhibitors | 2.3% of 330,000 active | AID 504467; also: % is scaled to controls: 0 for no effect and ±100 for the full control effect; nearly all actives have a fitted effect of over 55% in size
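In this reporter screen, reduction of luminescence relative to DMSO vehicle indicated activity. Compounds and 5-fluorouridine were added together to 2,000 cells per well, incubated for 16 hr at 37 °C, then developed with ONE-Glo.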
MCF10A rereplic = DNA re-replication induction in MCF 10a cells | Potency, µM (highest dose often 46.1 µM), for the others: at the top dose activity, positive = re-replication, hits mostly activators | 2.9% of 350,000 active | MCF 10A DNA re-replication, Hoechst nuclear intensity, 48 h | AID 624296; also: % of control where 0% means no effect; nearly all actives have a fitted effect of over 50% in size
Starred values were filed as active, the others as inactive; i = inactive; u = inconclusive; x = not tested or not shown; ! = a repeat was not active. Calls follow the shape of the dose curve; as a rule, active = well fitted curve in the direction sought with a large enough effect; inconclusive = small, poorly fitted or top-dose-only effect, or another doubt; inactive = no such curve, though single readings can be large; an effect the other way counts as inactive or inconclusive. Potency is read from the fitted curve at half-maximal effect.

SMILES	SW480 rereplic	KB-V1 MDR tox	KB-3-1 tox	ELG1 repair inh	MCF10A rereplic
Nc1nc(CCl)nc(N(c2ccccc2)c2ccccc2)n1	1.2µM*	16µM*	u	u	u
Cc1ccc(C)c(N2CCN(C(=S)Nc3ccc4nc(N5CCOCC5)cc(C)c4c3)CC2)c1	u	u	i	-27%	16µM*
COc1ccc(CC(N)c2csc(NC(=O)c3cccs3)n2)cc1 (stereo unspecified)	x	u	i	x	x
O=C(Nc1ccccc1N1CCOCC1)c1cccc(NS(=O)(=O)c2ccc(F)c(F)c2)c1	13%	i	i	u	16%
Cc1ccc(/C=N/NC(=O)c2n[nH]c3c2CCCC3)cc1	0.73µM*	1.2µM*	u	u	u
COc1ccc(-n2c(SCc3ccccc3F)nc3c([nH]c4ccccc43)c2=O)cc1OC	x	u	i	x	x
Cn1c(C(=O)N2CCCC(C(=O)NCCCc3ccccc3)C2)cc2sccc21 (stereo unspecified)	-2%	21µM*	i	0%	-6%
CCNc1nc(-c2sc(NC(=O)C(C)(C)C)nc2C)c(-n2cc(-c3ccccc3)nn2)s1	x	18µM*	u	x	x
Cc1nnc2c3ccccc3nc(N3CCN(c4ccccc4)CC3)n12	x	i	i	x	x
CC1(C)Cc2c(sc3c2c(=N)n(Cc2ccco2)c(=O)n3Cc2ccccc2)CO1	4%	i	i	12µM*	0%
COCOCCn1cc(CN2CCS(=O)(=O)N(Cc3ccc(-c4ccc(Cl)c(Cl)c4)cc3)C(C)C2=O)nn1 (stereo unspecified)	x	u	15µM*	x	x
C=CC[C@H](CC(=O)NCCO)C(=O)N[C@H](COC(=O)[C@H](CC=C)CC(=O)OC(C)(C)C)Cc1c[nH]c2ccccc12	9%	i	i	23µM*	u
O=C1c2cnc3nc(SCc4cccc(Cl)c4)nn3c2CC2c3ccccc3CCN12 (stereo unspecified)	2.6µM*	i	i	5%	2.1µM*
COc1ccc(CN2C(=O)C(CC(=O)NCCN3CCOCC3)CC(C(=O)N3CCOCC3)=C2C)cc1 (stereo unspecified)	x	i	i	x	x
CCSc1ccc2nnc(-c3cccc(F)c3)n2n1	1%	u	i	21µM*	-12%
Cc1ccccc1C(=O)Nc1nc(-c2nnn(-c3ccc(C(C)C)cc3)c2C)ns1	x	i	i	x	x
CCC(=O)N1CCN(c2ccc(NC(=O)c3ccc(Br)o3)cc2)CC1	21µM*	i	i	u	3%
O=c1[nH]c2ccccc2c(O)c1-[n+]1ccccc1	-15%	u	i	11%	u
CN(C)/C=C(\C#N)S(=O)(=O)C(C)(C)C	18%	i	i	5%	5.2µM*
Cn1c(SCc2c(Cl)cccc2Cl)nnc1-c1cccs1	1%	18µM*	i	u	0%
COc1cc(/C=N/Nc2ccccn2)cc(OC)c1O	19%	i	i	u	-17%
C=COC(=O)NC1CCc2cc(OC)c(OC)c(OC)c2-c2ccc(SC)c(=O)cc21 (stereo unspecified)	u	u	0.0065µM*	x	17%
Cc1c(C(=O)OC(C)C)sc(NC(=O)C2CCCO2)c1C(=O)OC(C)C (stereo unspecified)	15%	u	i	u	13µM*
NC(=O)c1nsc(C(=O)N(c2cccc(O)c2)C(C(=O)NC2CCCC2)c2ccc(Cl)cc2)c1N (stereo unspecified)	-1%	u	u	-17%	2%
COc1cc(C(=O)Nc2nc(OC)c(-c3ccccc3)c(OC)n2)cc(OC)c1OC	1%	i	i	9.2µM*	16%
SMILES	SW480 rereplic	KB-V1 MDR tox	KB-3-1 tox	ELG1 repair inh	MCF10A rereplic
Cc1ccc(NC(=O)Nc2nnc(N(C)Cc3ccccc3)s2)cc1	x	i	i	x	x
CCCc1c(-c2ccc(Cl)cc2)ncn1CCc1ccccc1OC	x	18µM*	u	x	x
CCOCCc1nn2c(=O)cc(COC(=O)c3ccc(NC(=O)C4CCCCC4)cc3)nc2s1	x	i	i	x	x
COc1ccc(C(=O)N2CCCCC2c2cc(C(=O)NCc3ccccc3)no2)cc1 (stereo unspecified)	x	i	i	x	x
Oc1oc(-c2ccccc2)nc1C=Nc1ccccc1	0%	i	i	u	-5%
CN1C(C(=O)NCc2ccc(OC(F)(F)F)cc2)CC2Cn3c(nc4ccccc43)C21 (stereo unspecified)	3%	i	i	-2%	2%
CCCCN1C(=O)/C(=C/C=C2\Oc3ccccc3N2CC)SC1=S	-4%	i	i	11%	2%
O=C(Nc1cc(Cl)cc(Cl)c1)c1ccc(Cn2c(=O)[nH]c3ccsc3c2=O)cc1	8%	i	16µM*	u	23µM*
CCn1c(C(=O)N2CCC(C(=O)NCCc3ccccc3)CC2)cc2sccc21	x	i	i	x	x
O=C1NN(CCO)C(=S)Nc2ccccc21	x	i	i	x	x
Nc1nonc1-n1nnc(C(=O)N/N=C/c2cccnc2)c1CSC1=NCCS1	6%	i	i	-15%	18µM*
C=CCNC(=O)C1CCN(c2cnccn2)CC1	-50%	u	i	-11%	0.23µM*
CC1CCN(c2nc(/C=C/c3ccccc3)nc3ccccc23)CC1	1%	u	i	-14%	21µM*
COc1ccc(OCCn2c(C3CC(=O)N(c4ccc(F)cc4)C3)nc3ccccc32)cc1 (stereo unspecified)	x	i	i	x	x
O=C(CCCl)Nc1nnc(SCC(=O)NC2CCCC2)s1	8.2µM*	i	i	-6%	18µM*
CC(=O)c1ccc(N2CCN(C(=O)CCCCn3c(=O)[nH]c4ccsc4c3=O)CC2)cc1	x	i	i	x	x
Clc1ccc(-c2nnc3c4ccccc4nc(N4CCOCC4)n23)cc1Cl	-13%	2.6µM*	i	-24%	u
Oc1ccccc1C1=NN(c2ccccc2)C(c2ccc(F)cc2)C1 (stereo unspecified)	u	i	i	-13%	u
Cc1cc(Cn2nc(C(=O)NCc3cccc(Br)c3)cc2-c2ccccc2)on1	u	i	i	u	u
COc1ccc(NC(=O)CSc2nc3sc(C)cc3c(=O)n2C)c(OC)c1	-2%	8.2µM*	i	u	3%
CC(=O)Nc1ccc(-c2csc(NNC(=O)c3ccccc3)n2)cc1	7%	i	i	13%	u
COc1ccc(CCNC(=O)CCc2c(C)nc3c(c(C)nn3-c3ccc(C)c(C)c3)c2C)cc1OC	x	i	i	x	x
CCc1ccc(/C=N/NC(=O)c2cc(C3CC3)nc3ccccc23)s1	18µM*	5.2µM*	5.2µM*	u	7.3µM*
O=c1c2c3c(sc2ncn1/N=C/c1ccc([N+](=O)[O-])o1)CCCC3	12µM*	21µM*	21µM*	-2%	4.1µM*

Bioassay records deposited in PubChem by National Center for Advancing Translational Sciences (NCATS).
